# Data published in ChEMBL document CHEMBL4513216, “Probing the Open Global Health Chemical Diversity Library for Multistage-Active Starting Points for Next-Generation Antimalarials” (ACS Infect Dis, 2020).
# The campaign covered roughly 68,000 compounds. About 2,700 (4%) showed an effect of 50% or more. For the sample, strong results were picked, then their nearest neighbours and some compounds at random.
# Tested on: Plasmodium berghei
# Experiment: Screen against P. berghei liver stage (PbLuc), transformed with Luciferase, at 2uM
# Type: functional, HepG2
# Conditions: tested at 2 uM
row,Structure (SMILES),INHIBITION [%]
1,O=C(CN1CC(c2nc(-c3ccco3)no2)C1)NCC1CCCO1 (centres undefined),23.01
2,CNc1cncc(C2CCCN2c2cc(C)ncn2)n1 (centres undefined),5.15
3,O=C(CCOCC(F)(F)F)N1CCCC(n2ccnc2)C1 (centres undefined),2.21
4,Cc1nn(C)c(N(C)C)c1CNCC(O)c1ccccc1F (centres undefined),49.9
5,CCN(CC)C(=O)[C@@H]1C[C@H](N)CN1c1nnc(-c2ccccc2)s1,-51.55
6,COc1cc(CNc2cnn(CC(F)F)c2)ccc1O,19.18
7,NC(=O)c1cccc2nc([C@H]3CCN(Cc4ccccn4)C3)[nH]c12,50.72
8,O=C(c1ccc(F)cc1F)N1CCN(C(=O)C2CCCCC2)CC1,16.54
9,Cc1nc(CN2C(=O)COC3(CCN(CC4CC4)CC3)C2C)cs1 (centres undefined),35.26
10,CCc1n[nH]c(C(=O)N2CCCC3(CN(C)C(=O)O3)C2)c1C (centres undefined),51.9
11,Cc1noc(CN2CCCC(Cn3nc(C)nc3C)C2)n1 (centres undefined),72.31
12,CCOc1ccc(C(=O)NCCCNc2ncccn2)cc1,50.59
13,O=C(CCN1CCC(C(=O)c2cc(F)ccc2F)CC1)NC1CCCC1,64.9
14,O=C1[C@@H]2CN(C3CCOCC3)C[C@H]2CCN1CC1CC1,27.65
15,O=C(NC1CCN(c2cc(-n3ccnc3)ncn2)CC1)c1ccncc1,29.19
16,COc1cccc2c1N(Cc1nc(C3CC3)no1)CCC2,64.22
17,CCn1nccc1CNC(=O)CCC1CCCC1,59.21
18,COc1nccc(C(F)(F)F)c1C(=O)O,-16.59
19,O=C(c1ccco1)N1CCOCC2(CCN(C3CCOCC3)C2)C1 (centres undefined),-68.56
20,NC(=O)C(NC(=O)CSCc1ccc(Cl)s1)c1ccccc1 (centres undefined),28.04
21,COc1ccccc1CN(CC1CCCO1)C(=O)c1scnc1C (centres undefined),21.54
22,O=C1COC2(COCCN(Cc3cccnc3)C2)CN1c1ccccc1 (centres undefined),-43.73
23,CCc1nnc2n1CCN(C(=O)c1cnc3c(cnn3C(C)C)c1)C2,24.05
24,CC1CN(C)c2ccccc2CN1C(=O)c1cc(C#N)cn1C (centres undefined),3.49
25,Cc1cc2nc(CO[C@H]3CN(C4CCC4)C[C@H]3F)[nH]c2cc1C,46.17

row,Structure (SMILES),INHIBITION [%]
1,CCn1cc2c(n1)CN(Cc1ccncc1)CC2COCC1CC1 (centres undefined),14.94
2,O=C(C1CCOCC1)N1C[C@@H]2CC[C@H]1CN(C1Cc3ccccc3C1)C2,27.33
3,CC1CCN(c2nc3cn(Cc4cccc(F)c4)c(=O)c-3c[nH]2)CC1,12.59
4,CCOc1ccccc1C(CC(=O)Nc1ncc(C)s1)NC(C)=O (centres undefined),-32.89
5,O=C(c1cc(CC2(NCC3CCCCC3)COC2)no1)N1CCCCC1,54.01
6,Cc1noc(C)c1CNCC1COCc2c(-c3ccsc3)nnn2C1 (centres undefined),7.68
7,NC(=O)N1CCCN(CC(=O)NCCc2c(F)cccc2F)CC1,19.12
8,Cc1nc(N[C@H]2COC[C@@H]2N2CCCCC2)c2c(C)nn(C)c2n1,-11.88
9,Cc1cnn(CCNCc2ccc(OCc3cccnc3)cc2)c1,88.86
10,COc1ccc2[nH]c3c(c2c1)CN(c1cc(NCCO)nc(N)n1)CC3,13.24
11,NC(=O)CN1CCCC1c1ccccc1Br (centres undefined),-43.18
12,CNc1nc(CNC(=O)Nc2cccc(C)c2Cl)cs1,15.4
13,Cc1nccnc1CCC1COCCN1C(=O)CCc1c(C)noc1C (centres undefined),-12.6
14,CCCNC(=O)N1CCN(Cc2cc(C)no2)CC1,26.4
15,COc1coc(C(=O)Nc2nc(C)cs2)cc1=O,-1.29
16,O=C(N1CCCC1)N1CCC[C@]2(C[C@@H](OCc3ccncc3)CO2)C1,-12.23
17,Cc1nc(C)n(C2CCCN(C(=O)c3cncnc3C)C2)n1 (centres undefined),62.82
18,c1ccc2cc(OCCN3CCn4c(nnc4C4CC4)C3)ccc2c1,18.31
19,Cc1cc(CN2CCC(CNC(=O)Cc3ccc(F)cc3)C2)[nH]n1 (centres undefined),-73.43
20,Cn1c(N)nnc1SCc1cc(Br)ccc1Cl,55.36
21,CNc1nc(CNC(=O)Nc2cccc(F)c2)cs1,-88.54
22,Cn1cnnc1S(=O)(=O)C1CCN(S(=O)(=O)c2ccccc2F)CC1,-8.91
23,CCOc1ccccc1OC1CCN(C(=O)c2cc[nH]n2)CC1,7.54
24,CC(C)c1cnc(CN(C)C2CCN(CCc3cnn(C)c3)C2)o1 (centres undefined),5.59
25,NC1CCc2c(ccc(=O)n2CC2CC2)C1 (centres undefined),24.86

row,Structure (SMILES),INHIBITION [%]
1,CCOC(=O)c1ccc(N2CCN(Cc3c(C)nn(C)c3Cl)CC2)nc1,55.7
2,CCC1CN(C(=O)COc2ccc(C(=O)NC3CC3)cc2)CCO1 (centres undefined),32.93
3,CC(C)C(=O)N1CCC2(CCCN(CCOc3ccccc3)C2)C1 (centres undefined),21.89
4,CCc1nnc(CN(CC)C(=O)C2CC(=O)N(CC)C2)o1 (centres undefined),6.84
5,O=C(Cc1ccc2c(c1)CCC2)N1CCCC(n2cccn2)C1 (centres undefined),-0.71
6,CNC(=O)C1CCCCN1C(=O)c1sc(-c2ccc(C)o2)nc1C (centres undefined),16.73
7,CCCN1CCC2(C1)c1ccccc1S(=O)(=O)N2Cc1ccccc1 (centres undefined),9.87
8,CCCNc1ccc(C(=O)NCCc2cccc(OC)c2)cn1,19.09
9,CC(C)(C)Cc1nnc(NCc2cccc(C#N)c2)o1,31.51
10,COc1cc2c(cc1-c1nc3c(cnn3C)[nH]1)OCO2,21.97
11,c1cncc(CN2CCC(c3ccc4c(c3)OCO4)CC2)c1,17.24
12,O=c1c2cccc(F)c2ncn1CCN1CCOCC1,25.37
13,CNC(=O)CCN(C)CC1(c2ccc(Br)cc2)CC1,-43.52
14,CC(C)CCN1CC2(CCCN(C(=O)CNC(=O)N(C)C)C2)CCC1=O (centres undefined),58.03
15,O[C@@H]1C[C@@H](c2nc(-c3ccc(OC(F)(F)F)cc3)no2)N(CC2CC2)C1,13.92
16,CC(C)N1CCN(CCn2cnc3c(F)cccc3c2=O)CC1,-13.34
17,CS(=O)(=O)c1cccc(S(=O)(=O)NC(=O)CC2CCCC2)c1,63.54
18,CC(=O)N1CCN(C(=O)c2cnc(OC(C)C)c(Cl)c2)CC1,55.36
19,Cn1c(CN2CCCCC2)cc(=O)c(O)c1CN1CCCCC1,14.97
20,CCN(CCNC(=O)C1CCN(C(C)=O)CC1)c1ccccc1C,31.13
21,CCCc1nc(C[S+]([O-])Cc2cn3cccc(C)c3n2)no1 (centres undefined),16.37
22,CCn1c(CC2CCN(S(=O)(=O)N3CCCCC3)CC2)nn(C)c1=O,50.41
23,CC1CN(C(=O)c2cnn(-c3ccccn3)c2C(C)C)CC(C)(C)O1 (centres undefined),-4.15
24,CC1CN(CC(=O)N2CCOCC2)CCN1Cc1nccn1C (centres undefined),66.27
25,CCn1cc(S(=O)(=O)NCC(OC)c2ccccc2)cn1 (centres undefined),58.12

row,Structure (SMILES),INHIBITION [%]
1,Cc1cccc(C(=O)N2CC(Cc3nccc4ccn(C)c34)C2)n1,-25.33
2,Cc1cn(Cc2ccccc2)nc1N,43.77
3,CNC(=O)C1(c2cnccn2)CCCN1C(=O)c1ccccn1 (centres undefined),-3.55
4,COC(=O)C1CN(CC(=O)Nc2cccc(OC)c2)c2ccccc21 (centres undefined),43.88
5,Cc1nc2c(c(N3CCC4(CCCNC4=O)C3)n1)CCC2 (centres undefined),27.85
6,Fc1ccc(F)c(CN2CCC(c3cc4ncccc4cn3)CC2)c1,-20.28
7,CN(Cc1ccco1)C(=O)Nc1cc(C(F)(F)F)c[nH]c1=O,19.35
8,O=C(NC1CCCC1)C1CCN(c2cc(-n3ccnc3)ncn2)CC1,70.33
9,Cc1ccc(CC(=O)N2CCCN(Cc3nccn3C)CC2)cn1,5.72
10,CC(C)=CCC/C(C)=C/CN1CCN(C)C2(CCNC(=O)CC2)C1 (centres undefined),43.94
11,CN1CC[C@H]2OCC[C@@]2(C(=O)NCCc2ccccn2)C1,23.81
12,CCNC(=O)CN1CCc2c(Br)ccc(F)c2C1,-25.78
13,CNC(=O)c1cccnc1NCc1ccc(Cn2cccn2)cc1,-6.29
14,c1cncc(CN2Cc3nccn3CC(Cn3cccn3)C2)c1 (centres undefined),-9.53
15,Clc1ccccc1OCCc1cc(C2CCNC2)n[nH]1 (centres undefined),16.14
16,Cc1cc(CC(=O)NC2CCCN(Cc3ccccc3)C2=O)n[nH]1 (centres undefined),-8.63
17,COC(=O)c1cccc(C(=O)N(C)Cc2ccsc2)c1,-21.49
18,Cc1cc(C)c2c(c1)C(CC(=O)O)C(=O)N2 (centres undefined),52.38
19,CC(=O)NCCNC(=O)c1cnc(-c2ccccc2)nc1,19.47
20,COCC1CN(C(=O)Cc2ccccn2)Cc2ncnn2C1 (centres undefined),-54.16
21,Cc1ccc(N2C[C@H](C(=O)NCC3CC3)[C@@H]3CCO[C@@H]3C2)nn1,-2.72
22,Cc1csc(C2CCCN(C(=O)c3c[nH]c(C)n3)C2)n1 (centres undefined),-92.68
23,O=C1CCC2(CCCN(CCc3ccccc3)C2)N1Cc1cccnc1 (centres undefined),42.18
24,Cn1nccc1C(=O)Nc1cc(C(F)(F)F)c[nH]c1=O,-27.71
